Data as given in PubChem BioAssay (Tox21).
Unmarked numbers belong to inactive results. Records with an inconclusive call do not appear. Where a call stands in place of a potency, no number is given. Calls of active or inactive are those of the source. Unless noted, calls follow the shape of the dose curve; as a rule, active = well fitted curve in the direction sought with a large enough effect in the repeat runs; inconclusive = weak or mixed curves; inactive = no such curve, though single readings can be large; an effect the other way counts as inactive or inconclusive.

Legend:
[1] = target: Estrogen receptor beta (Homo sapiens) (UniProt Q92731); assay: qHTS assay to identify small molecule agonists of the estrogen receptor beta (ER-beta) signaling pathway (AID 1259377; active = well fitted activation curve with a large enough effect in the signal ratio in the repeat runs, not every such curve was filed as active; the % refers to the signal ratio; also: potency is read from the fitted curve at half-maximal effect)
Outline: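 Ratiometric beta-lactamase FRET read-out came after 2 h substrate loading at room temperature. It followed 16 h compound treatment at 37C of GripTite HEK293T cells carrying a UAS-bla reporter, plated in 2% charcoal-stripped FBS medium.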

[2] = qHTS assay to identify small molecule agonists of the androgen receptor (AR) signaling pathway in the presence of an antagonist - cell viability counter screen (AID 1259379);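 also: MDA-kb2 human breast cancer cells carrying an MMTV luciferase reporter; series mostly up to about 92 µM; nearly all actives have a fitted effect of over 25% in size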
Outline: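 Each compound was tested at 15 concentrations on MDA-kb2 cells in the presence of 3.0uM nilutamide. Viability was measured by CellTiter-Fluor fluorescence after a 16 hr incubation at 37C in a CO2-free atmosphere.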

[3] = qHTS assay to identify small molecule agonists of the estrogen receptor beta (ER-beta) signaling pathway - cell viability counter screen (AID 1259380); also: nearly all actives have a fitted effect of over 30% in size
Outline: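 Compounds dissolved in DMSO were pin-transferred onto ER-beta-UAS-bla HEK293T cells that had settled 6 hr, and exposure ran 16 hr at 37C. Following the reporter read, CellTiter-Glo luminescence after 30 min at room temperature indicated cytotoxicity.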

[4] = target: Androgen receptor (Homo sapiens) (UniProt P10275); assay: qHTS assay to identify small molecule agonists of the androgen receptor (AR) signaling pathway in the presence of an antagonist (AID 1259381; calls by dose curve; also: nearly all actives have a fitted effect of over 15% in size; also: potency is read from the fitted curve at half-maximal effect)
Outline: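 Plated MDA-kb2 cells (3,000/well) were pre-incubated 5hr, given nilutamide (3.0uM final) or buffer, then dosed with compounds in DMSO at 15 concentrations. Luciferase activity was quantified by luminescence after 16hr at 37C.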

[5] = qHTS assay to identify small molecule antagonists of the estrogen receptor beta (ER-beta) signaling pathway - cell viability counter screen (AID 1259382); also: series mostly up to about 92 µM; nearly all actives have a fitted effect of over 55% in size
Outline: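 CellTiter-Glo ATP luminescence measured after the LiveBLAzer read in the same wells; ER-beta-UAS-bla HEK293T cells, 16 hr compound treatment with 1nM 17-beta-estradiol agonist at 37C, 5% CO2.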

[6] = target: Estrogen receptor (Homo sapiens) (UniProt P03372); assay: qHTS assay to identify small molecule agonists of the estrogen receptor alpha (ER-alpha) signaling pathway in the presence of an antagonist (AID 1259383; calls by dose curve; also: top concentration of the series differs between compounds; nearly all actives have a fitted effect of over 15% in size)
Outline: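 Luminescent ERE-luciferase reporter, VM7Luc4E2 cells (endogenous ER-alpha); 10.0nM ICI-182,780 final; 15-point compound titration; 22hr at 37C; ONE-Glo, 30min RT.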

[7] = qHTS assay to identify small molecule agonists or antagonists of the thyroid stimulating hormone receptor (TSHR) signaling pathway - wild type cell line counter screen (AID 1259384; calls by dose curve)
Outline: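 Wild-type Hek293 cells, 800/well, 18 h at 37C, then compound with Ro20-1724 for 30 min RT. cAMP by HTRF (cAMP-d2/anti-cAMP cryptate), 1 h RT, fluorescence read. 15 concentrations, triplicates.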

[8] = target: Thyrotropin receptor (Homo sapiens) (UniProt P16473); assay: qHTS assay to identify small molecule antagonists of the thyroid stimulating hormone receptor (TSHR) signaling pathway (AID 1259385; calls by dose curve; also: nearly all actives have a fitted effect of over 20% in size)
Outline: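 TSHR-HEK293 cells (800/well) plated 18 h, then compounds with Ro20-1724 and TSH at 1.5 ng/mL final, 30 min at room temperature. cAMP quantified by HTRF (cAMP-d2/anti-cAMP-cryptate, 1 h); 15 concentrations in triplicate.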

[9] = qHTS assay to identify small molecule agonists of the estrogen receptor alpha (ER-alpha) signaling pathway in the presence of an antagonist - cell viability counter screen (AID 1259386);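 also: cells exposed to compounds for 22 h at 37 °C before the viability read; nearly all actives have a fitted effect of over 30% in size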; also: potency is read from the fitted curve at half-maximal effect
Outline: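 Using estrogen-depleted VM7Luc4E2 cells, the 15-concentration compound series was applied together with 10.0nM ICI-182,780 and incubated 22hr at 37C/5% CO2. Cell viability was then scored by CellTiter-Fluor.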

[10] = target: Progesterone receptor (Homo sapiens) (UniProt P06401); assay: qHTS assay to identify small molecule agonists of the progesterone receptor (PR) signaling pathway (AID 1346784; calls by dose curve; also: nearly all actives have a fitted effect of over 30% in size; also: potency is read from the fitted curve at half-maximal effect)
Outline: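 Agonist qHTS: compounds pinned onto 3,000 PR-UAS-bla HEK 293T cells per well in charcoal-stripped serum medium, 16hr at 37C, then beta-lactamase activity measured by LiveBLAzer FRET fluorescence after 2 hours at room temperature.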

[11] = target: Progesterone receptor (Homo sapiens) (UniProt P06401); assay: qHTS assay to identify small molecule antagonists of the progesterone receptor (PR) signaling pathway (AID 1346795; active = well fitted inhibition curve with a large enough effect in the signal ratio in the repeat runs, not every such curve was filed as active; the % refers to the signal ratio; also: potency is read from the fitted curve at half-maximal effect)
Outline: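 Antagonist mode with agonist R5020 at 1 nM final and 16 hr incubation at 37C. Reporter was beta-lactamase driven by UAS in HEK293T (PR-UAS-bla), 2% charcoal-stripped serum; signal from LiveBLAzer FRET substrate, 2 hr at room temperature.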

[12] = qHTS assay to identify small molecule antagonists of the progesterone receptor (PR) signaling pathway - cell viability counter screen (AID 1346798); also: series mostly up to about 92 µM; nearly all actives have a fitted effect of over 50% in size
Outline: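 Cytotoxicity read as CellTiter-Glo luminescence (30 min, room temperature) in the same wells as the beta-lactamase readout. HEK293T PR-UAS-bla cells in charcoal-stripped 2% FBS received compound and R5020, then 16 h at 37C, 5% CO2.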

[13] = qHTS assay to identify small molecule agonists of the progesterone receptor (PR) signaling pathway - cell viability counter screen (AID 1346799; calls by dose curve; also: nearly all actives have a fitted effect of over 45% in size; also: potency is read from the fitted curve at half-maximal effect)
Outline: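 Cytotoxicity measured by CellTiter-Glo luminescence (30 min, RT) in the same wells as the PR beta-lactamase agonist read. Those HEK293T cells had 16 h compound treatment at 37 C in 2% charcoal-stripped FBS medium.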

[14] = qHTS assay to identify small molecule antagonists of the TGF-beta/Smad signaling pathway - cell viability counter screen (AID 1346824); also: nearly all actives have a fitted effect of over 50% in size
Outline: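 SBE-bla HEK 293T cells, incubated overnight, then compound plus 0.25 ng/mL TGF-beta1 (stock added) for 5 hr at 37 C. Viability was read in the same wells by CellTiter-Glo luminescence after 30 min at room temperature.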

[15] = qHTS assay to identify small molecule agonists of the TGF-beta/Smad signaling pathway - cell viability counter screen (AID 1346829); also: top concentration of the series differs between compounds; nearly all actives have a fitted effect of over 45% in size
Outline: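 Tox21 qHTS format: SBE-bla HEK 293T cells treated with DMSO-dissolved compounds for 5 hr; CellTiter-Glo luminescence after 30 min at room temperature.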

[16] = qHTS assay to identify small molecule agonists of the TGF-beta/Smad signaling pathway (AID 1346859; active = well fitted activation curve with a large enough effect in the signal ratio in the repeat runs, not every such curve was filed as active; the % refers to the signal ratio; also: series mostly up to about 77 µM)
Outline: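 Fluorescence (ex 405 nm; em 460 and 530 nm) was read 2 h after LiveBLAzer FRET substrate at RT. The preceding compound treatment of overnight-plated SBE-bla HEK293T cells lasted 5 h at 37 C.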

[17] = Human pregnane X receptor (PXR) small molecule agonists, qHTS cell viability counter screen (AID 1346977); also: nearly all actives have a fitted effect of over 50% in size
Outline: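 Same-well viability read: CellTiter-Fluor added after 23 hr compound exposure, fluorescence measured 1 hr later. Cells were PXR-Luc HepG2 seeded at 2,000/well in 5% charcoal-stripped FBS medium, rested 5 hr before dosing at 37 C.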

[18] = target: Thyrotropin-releasing hormone receptor (Homo sapiens) (UniProt P34981); assay: qHTS assay to identify small molecule antagonists of the thyrotropin-releasing hormone receptor (TRHR) signaling pathway (AID 1346877; active = well fitted inhibition curve with a large enough effect in the repeat runs, not every such curve was filed as active; also: series mostly up to about 51 µM)
Outline: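 Calcium signal in dye-loaded TRHR/HEK293 cells; compounds added 5 min before TRH (1 nM final); fluorescence monitored 3 min at 1 s steps.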

[19] = target: Thyrotropin-releasing hormone receptor (Homo sapiens) (UniProt P34981); assay: qHTS assay to identify small molecule agonists of the thyrotropin-releasing hormone receptor (TRHR) signaling pathway (AID 1346891; calls by dose curve; also: potency is read from the fitted curve at half-maximal effect; as to activation: series mostly up to about 58 µM)
Outline: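 Agonist-mode intracellular calcium readout: kinetic fluorescence over 3 min at 1 s intervals after compound addition to TRHR-HEK293 cells (18 h seeded, 2 h dye-loaded at 37 C). Fifteen concentrations, triplicates.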

[20] = target: Estrogen receptor beta (Homo sapiens) (UniProt Q92731); assay: qHTS assay to identify small molecule antagonists of the estrogen receptor beta (ER-beta) signaling pathway (AID 1259378; active = well fitted inhibition curve with a large enough effect in the signal ratio in the repeat runs, not every such curve was filed as active; the % refers to the signal ratio)
Outline: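 ER-beta-UAS-bla HEK293T cells in 2% charcoal-stripped FBS medium treated with compound plus 1nM final 17-beta-estradiol for 16 hr at 37C. Beta-lactamase reporter read by FRET substrate fluorescence after 2 hours at room temperature.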

Progesterone receptor (Homo sapiens), sequence (P06401 whole entry, looked up): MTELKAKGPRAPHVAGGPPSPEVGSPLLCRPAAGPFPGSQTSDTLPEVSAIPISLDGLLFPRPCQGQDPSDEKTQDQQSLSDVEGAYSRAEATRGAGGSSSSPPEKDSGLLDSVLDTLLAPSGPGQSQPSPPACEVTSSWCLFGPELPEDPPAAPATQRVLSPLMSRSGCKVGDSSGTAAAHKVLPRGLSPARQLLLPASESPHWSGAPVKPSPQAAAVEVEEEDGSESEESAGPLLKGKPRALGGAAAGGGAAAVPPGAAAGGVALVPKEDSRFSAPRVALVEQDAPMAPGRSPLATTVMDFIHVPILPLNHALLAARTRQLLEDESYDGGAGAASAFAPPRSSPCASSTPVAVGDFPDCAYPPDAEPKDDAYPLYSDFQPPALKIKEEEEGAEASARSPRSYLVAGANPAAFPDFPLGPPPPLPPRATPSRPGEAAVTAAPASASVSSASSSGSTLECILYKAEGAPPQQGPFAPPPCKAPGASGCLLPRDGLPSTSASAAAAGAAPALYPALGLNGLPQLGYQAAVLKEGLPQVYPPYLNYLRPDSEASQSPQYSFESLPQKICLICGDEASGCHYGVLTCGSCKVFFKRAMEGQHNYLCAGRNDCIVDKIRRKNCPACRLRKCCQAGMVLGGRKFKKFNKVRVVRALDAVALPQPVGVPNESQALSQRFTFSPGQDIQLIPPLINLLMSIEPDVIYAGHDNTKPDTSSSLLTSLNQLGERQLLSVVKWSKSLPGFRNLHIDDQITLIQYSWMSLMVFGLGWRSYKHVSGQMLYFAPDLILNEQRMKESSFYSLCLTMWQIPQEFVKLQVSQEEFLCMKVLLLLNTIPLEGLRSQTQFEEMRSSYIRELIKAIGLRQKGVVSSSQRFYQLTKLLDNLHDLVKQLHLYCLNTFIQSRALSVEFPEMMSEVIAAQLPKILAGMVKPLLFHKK
Thyrotropin receptor (Homo sapiens), sequence (P16473 whole entry, looked up): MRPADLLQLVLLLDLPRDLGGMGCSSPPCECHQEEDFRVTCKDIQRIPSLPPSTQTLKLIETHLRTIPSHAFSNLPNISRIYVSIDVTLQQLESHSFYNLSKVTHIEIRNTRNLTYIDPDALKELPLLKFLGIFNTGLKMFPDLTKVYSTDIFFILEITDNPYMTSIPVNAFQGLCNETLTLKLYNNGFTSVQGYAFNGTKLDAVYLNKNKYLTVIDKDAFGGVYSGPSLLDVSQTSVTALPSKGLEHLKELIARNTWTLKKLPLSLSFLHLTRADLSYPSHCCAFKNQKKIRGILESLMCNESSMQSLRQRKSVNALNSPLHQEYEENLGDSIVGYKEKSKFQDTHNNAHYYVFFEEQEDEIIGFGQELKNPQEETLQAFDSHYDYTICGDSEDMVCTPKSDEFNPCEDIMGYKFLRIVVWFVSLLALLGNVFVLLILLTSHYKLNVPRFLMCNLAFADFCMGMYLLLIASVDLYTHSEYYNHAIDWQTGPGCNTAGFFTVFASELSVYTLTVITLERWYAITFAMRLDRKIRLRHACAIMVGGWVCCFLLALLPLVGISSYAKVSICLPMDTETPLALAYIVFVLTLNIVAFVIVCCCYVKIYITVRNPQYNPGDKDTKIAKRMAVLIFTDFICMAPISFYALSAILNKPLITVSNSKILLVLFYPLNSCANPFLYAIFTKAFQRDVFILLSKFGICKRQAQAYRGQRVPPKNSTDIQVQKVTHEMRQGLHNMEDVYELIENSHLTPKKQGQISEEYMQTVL
Androgen receptor (Homo sapiens), sequence (P10275 whole entry, looked up): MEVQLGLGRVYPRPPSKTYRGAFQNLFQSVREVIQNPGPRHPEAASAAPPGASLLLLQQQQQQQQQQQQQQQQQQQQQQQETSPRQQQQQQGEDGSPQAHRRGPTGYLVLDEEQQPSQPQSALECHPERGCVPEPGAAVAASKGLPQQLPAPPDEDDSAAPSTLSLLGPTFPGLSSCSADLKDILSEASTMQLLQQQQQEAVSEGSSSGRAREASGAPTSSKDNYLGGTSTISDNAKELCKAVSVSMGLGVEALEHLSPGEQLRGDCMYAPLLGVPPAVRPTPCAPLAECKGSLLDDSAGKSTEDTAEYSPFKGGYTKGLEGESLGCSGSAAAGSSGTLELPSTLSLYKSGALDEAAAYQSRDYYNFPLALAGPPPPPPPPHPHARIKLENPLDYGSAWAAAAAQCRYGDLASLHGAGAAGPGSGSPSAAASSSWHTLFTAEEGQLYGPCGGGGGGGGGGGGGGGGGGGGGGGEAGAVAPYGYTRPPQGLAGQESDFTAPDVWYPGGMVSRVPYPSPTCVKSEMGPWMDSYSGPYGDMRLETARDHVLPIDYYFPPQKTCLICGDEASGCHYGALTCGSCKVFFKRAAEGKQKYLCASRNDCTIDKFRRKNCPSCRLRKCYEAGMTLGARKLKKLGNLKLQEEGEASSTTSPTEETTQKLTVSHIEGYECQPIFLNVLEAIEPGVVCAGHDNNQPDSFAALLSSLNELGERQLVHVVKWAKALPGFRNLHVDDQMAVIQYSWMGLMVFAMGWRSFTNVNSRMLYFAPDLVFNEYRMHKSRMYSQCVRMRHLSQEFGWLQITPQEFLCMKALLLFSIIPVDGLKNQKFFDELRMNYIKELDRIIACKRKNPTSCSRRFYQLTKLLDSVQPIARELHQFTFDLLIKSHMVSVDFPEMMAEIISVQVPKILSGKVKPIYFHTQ
Estrogen receptor beta (Homo sapiens), sequence (Q92731 whole entry, looked up): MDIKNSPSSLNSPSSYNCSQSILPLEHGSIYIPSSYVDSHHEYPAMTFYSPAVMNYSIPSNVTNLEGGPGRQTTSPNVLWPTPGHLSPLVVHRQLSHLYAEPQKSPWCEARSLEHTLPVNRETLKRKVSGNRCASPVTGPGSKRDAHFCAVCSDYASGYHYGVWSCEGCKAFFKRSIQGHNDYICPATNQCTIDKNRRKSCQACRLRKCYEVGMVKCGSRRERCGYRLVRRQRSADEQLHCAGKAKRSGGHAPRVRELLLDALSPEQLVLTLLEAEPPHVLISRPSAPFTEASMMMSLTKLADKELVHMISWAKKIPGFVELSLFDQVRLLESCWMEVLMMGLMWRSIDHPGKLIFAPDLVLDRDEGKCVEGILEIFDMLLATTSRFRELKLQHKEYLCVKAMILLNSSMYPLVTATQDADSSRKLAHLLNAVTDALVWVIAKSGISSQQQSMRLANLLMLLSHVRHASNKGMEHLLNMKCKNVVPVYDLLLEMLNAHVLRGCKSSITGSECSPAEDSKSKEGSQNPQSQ
Thyrotropin-releasing hormone receptor (Homo sapiens), sequence (P34981 whole entry, looked up): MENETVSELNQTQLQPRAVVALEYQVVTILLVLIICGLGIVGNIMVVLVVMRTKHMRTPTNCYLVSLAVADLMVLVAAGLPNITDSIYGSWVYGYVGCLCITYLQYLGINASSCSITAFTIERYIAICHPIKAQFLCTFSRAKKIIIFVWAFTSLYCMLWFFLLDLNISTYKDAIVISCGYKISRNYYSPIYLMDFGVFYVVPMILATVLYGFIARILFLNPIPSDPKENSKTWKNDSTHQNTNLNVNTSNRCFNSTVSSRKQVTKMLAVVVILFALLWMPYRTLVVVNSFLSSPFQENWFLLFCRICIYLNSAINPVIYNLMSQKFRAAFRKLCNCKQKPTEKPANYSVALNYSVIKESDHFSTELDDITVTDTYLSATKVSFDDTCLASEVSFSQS
Estrogen receptor (Homo sapiens), sequence (P03372 whole entry, looked up): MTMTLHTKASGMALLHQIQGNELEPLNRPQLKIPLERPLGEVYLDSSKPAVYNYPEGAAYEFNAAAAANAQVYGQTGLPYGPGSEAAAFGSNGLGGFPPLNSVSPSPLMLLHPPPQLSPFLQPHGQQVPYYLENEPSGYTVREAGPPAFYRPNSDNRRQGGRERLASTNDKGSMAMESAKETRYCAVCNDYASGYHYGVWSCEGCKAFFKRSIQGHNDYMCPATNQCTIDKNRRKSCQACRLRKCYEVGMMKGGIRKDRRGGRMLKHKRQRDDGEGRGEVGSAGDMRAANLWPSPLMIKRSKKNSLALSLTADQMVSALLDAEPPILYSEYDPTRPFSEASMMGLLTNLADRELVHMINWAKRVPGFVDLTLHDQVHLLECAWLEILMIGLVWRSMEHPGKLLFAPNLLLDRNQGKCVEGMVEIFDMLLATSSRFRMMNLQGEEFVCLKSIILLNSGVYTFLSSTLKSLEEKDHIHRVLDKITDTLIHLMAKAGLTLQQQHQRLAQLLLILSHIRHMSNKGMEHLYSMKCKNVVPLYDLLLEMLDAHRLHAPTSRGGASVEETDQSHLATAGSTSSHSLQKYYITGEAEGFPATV

SMILES | Potency [1] | Potency [2] | Potency [3] | Potency [4] | outcome [5] | outcome [6] | outcome [7] | outcome [8] | Potency [9] | Potency [10] | Potency [11] | Potency [12] | Potency [13] | outcome [14] | outcome [15] | outcome [16] | Potency [17] | outcome [18] | Potency [19] | Potency [20]
O=C(c1ccccc1O)c1ccccc1O | inactive | inactive | inactive | inactive | inactive | inactive | inactive | inactive | inactive | inactive | 27 µM (active) | inactive | inactive | inactive | inactive | inactive | inactive |  |  | 
NO | inactive | inactive | inactive |  | inactive |  | inactive |  | inactive |  |  | inactive | inactive |  | inactive | inactive | inactive |  |  | 
c1ccc(CCc2ccccc2)cc1 | inactive | inactive | inactive |  |  |  | inactive |  | inactive | inactive | inactive |  | inactive | inactive | inactive | inactive | inactive | inactive | inactive | 
CC(CO)(CO)[N+](=O)[O-] |  | inactive | inactive |  | inactive | inactive | inactive | inactive | inactive | inactive | inactive | inactive | inactive | inactive | inactive | inactive | inactive | inactive | inactive | inactive
CCN(C=O)CC | inactive | inactive |  |  | inactive |  | inactive | inactive | inactive |  |  |  | 49.8 µM (active) | inactive | inactive | inactive |  | inactive |  | inactive
CNC(=O)Nc1ccc(Cl)c(Cl)c1 |  | inactive |  | inactive | inactive | inactive | inactive | inactive | inactive | inactive |  | inactive | inactive | inactive | inactive | inactive | inactive | inactive | inactive | inactive
CCN(Cc1ccccc1)c1ccccc1 | inactive |  |  | inactive | inactive | inactive | inactive |  | inactive |  | inactive |  | 67.8 µM (active) | inactive | inactive | inactive | inactive | inactive |  | 
O=C1CCCCCCCCCCCCCCO1 | inactive | inactive | inactive |  |  |  | inactive |  | inactive | inactive | inactive | inactive | inactive | inactive | inactive | inactive |  | inactive | inactive | inactive
Cc1coc2ccccc2c1=O |  | inactive | inactive | inactive | inactive |  | inactive | inactive | inactive | inactive | inactive | inactive | inactive | inactive | inactive | inactive | inactive | inactive | inactive | 
O=[N+]([O-])c1cncn1CCN1CCOCC1 | inactive | inactive |  | inactive | inactive | inactive | inactive | inactive | inactive | inactive | inactive | inactive | inactive | inactive | inactive | inactive | inactive | inactive |  | inactive
CCC(C)(CCCC(C)C)OC(C)=O (configuration not stated) | inactive | inactive |  |  |  | inactive | inactive | inactive | inactive | inactive | inactive | inactive | inactive | inactive | inactive | inactive |  |  |  | inactive
Cc1onc(-c2c(Cl)cccc2Cl)c1C(=O)Cl | inactive | inactive |  | inactive | inactive | inactive | inactive | inactive | inactive | inactive | inactive |  | inactive |  | inactive | inactive | inactive | inactive |  | inactive
COCCOC[C@H](CC1(C(=O)NC2CCC(C(=O)O)CC2)CCCC1)C(=O)Oc1ccc2c(c1)CCC2 (some centres not stated) | inactive |  | inactive | inactive | inactive | inactive | inactive | inactive |  | inactive | inactive |  | inactive | inactive | inactive | inactive | inactive |  | 11 µM (active) | inactive
O=C1c2ccccc2C(=O)c2cc(O)ccc21 | 5.45 µM (active) |  | inactive |  | inactive |  | inactive |  | 27.3 µM (active) | inactive | inactive |  |  | inactive | inactive | inactive |  |  |  | 
CO[C@@]1(NC(=O)CSC[C@@H](N)C(=O)O)C(=O)N2C(C(=O)O)=C(CSc3nnnn3C)CS[C@@H]21 |  | inactive | inactive | inactive | inactive | inactive | inactive | inactive | inactive | inactive | inactive | inactive | inactive | inactive | inactive | inactive |  | inactive | inactive | 
Nc1c2c(nc3c1CCC3)CCCC2 |  | inactive | inactive | inactive | inactive | inactive | inactive |  | inactive | inactive | inactive | inactive | inactive | inactive | inactive | inactive | inactive |  | inactive | 
CCCC(=O)O[C@]1(C(=O)CC)CC[C@H]2[C@@H]3CCC4=CC(=O)CC[C@]4(C)[C@H]3[C@@H](O)C[C@@]21C | inactive | inactive |  | 0.0133 µM (active) | inactive | inactive |  |  | inactive | 0.0075 µM (active) | inactive | inactive | inactive | inactive | inactive | inactive | inactive | inactive | inactive | 
